Tb PFK inh: qHTS Assay to Find Inhibitors of T. brucei phosphofructokinase; ATP-dependent 6-phosphofructokinase (Trypanosoma brucei brucei), O15648; T. brucei PFK, ADP-Glo luminescence; Potency, µM (top dose mostly 57.5 µM), for the others: top-dose activity, negative = inhibition, usual class: inhibitors; actives 0.17% (n = 330,000); AID 485367, 2010;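 note: 0% = uninhibited 1x PFK enzyme wells and -100% = no-enzyme wells; nearly all actives have a fitted effect of over 60% in size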
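Compounds were pin-transferred as a titration series up to 57 uM into substrate buffer (0.5 mM F6P, 0.1 mM ATP, pH 8.0), then 1.25 nM PFK was added and reactions ran 45 min before ADP-Glo detection.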
VDR inh: Inhibitors of the vitamin D receptor (VDR): qHTS; Vitamin D3 receptor (Homo sapiens), P11473; VDR-SRC2-3 peptide fluorescence polarization, 2 h; Potency, µM, without a hit: max response, negative = inhibition, usual class: inhibitors; actives 0.93% (n = 400,000); note: % is set by controls: 0 for no effect and ±100 for the full control effect
Target sequence (P11473 whole entry, looked up): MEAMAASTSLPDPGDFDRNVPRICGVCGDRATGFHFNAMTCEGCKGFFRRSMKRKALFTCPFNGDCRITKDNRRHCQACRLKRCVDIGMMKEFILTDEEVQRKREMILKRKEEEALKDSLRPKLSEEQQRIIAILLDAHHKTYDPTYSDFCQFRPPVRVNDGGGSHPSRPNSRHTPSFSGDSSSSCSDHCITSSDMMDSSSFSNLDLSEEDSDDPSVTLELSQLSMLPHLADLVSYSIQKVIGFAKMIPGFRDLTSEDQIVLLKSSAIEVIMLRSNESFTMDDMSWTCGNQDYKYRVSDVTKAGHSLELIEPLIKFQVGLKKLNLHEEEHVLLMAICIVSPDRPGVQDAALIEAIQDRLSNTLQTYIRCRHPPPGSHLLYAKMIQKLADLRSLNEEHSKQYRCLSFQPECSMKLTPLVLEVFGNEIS
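Inhibition of the VDR/SRC2-3 peptide interaction is quantified by fluorescence polarization. Compounds (23 nl, pintool) incubate with the reagents for 2 hours at ambient room temperature.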
GLS inh: qHTS for Inhibitors of Glutaminase (GLS); Glutaminase kidney isoform, mitochondrial (Homo sapiens), O94925; GLS enzymatic activity, qHTS titration; Potency, µM (top dose mostly 45.5 µM), inactives show at the highest dose activity change, negative = inhibition, actives largely listed as inhibitors; actives 0.21% (n = 410,000); note: % is set by controls: 0 for no effect and ±100 for the full control effect
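Assay buffer: 45 mM KH2PO4 pH 8.2, 0.02% Tween-20. hKGA acts on L-glutamine (1 mM solution added); product glutamate is reported by an oxidase/peroxidase Amplex Red coupling, with fluorescence taken at baseline and 30 min.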
Pin1 inh: qHTS Assay to Find Inhibitors of Pin1; Peptidyl-prolyl cis-trans isomerase NIMA-interacting 1 (Homo sapiens), Q13526; actives 0.009% (n = 390,000); Pin1 FP peptide displacement, HiFluor488, 10 min; Potency, µM (doses to about 115 µM), for inactives: at the top dose activity, negative = inhibition, most hits filed as inhibitors; AID 504891, 2011; active = well fitted inhibition curve with a large enough effect in the polarisation, with a control signal flat, not every such curve was filed as active; inconclusive = small, poorly fitted or top-dose-only effect, or effect the other way, or a change in a side signal; inactive = no such curve, though single readings can be large or run the other way; the % refers to the polarisation; note: % is set by controls: 0 for no effect and ±100 for the full control effect
Target sequence (Q13526 whole entry, looked up): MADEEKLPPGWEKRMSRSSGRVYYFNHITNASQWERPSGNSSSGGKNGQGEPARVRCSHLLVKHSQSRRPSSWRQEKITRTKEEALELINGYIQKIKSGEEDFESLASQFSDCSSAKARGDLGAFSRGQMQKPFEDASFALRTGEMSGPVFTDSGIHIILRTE
Tb PGK inh: qHTS Assay to Find Inhibitors of Phosphoglycerate Kinase; Potency, µM (series often up to 57.5 µM), for inactives: top-dose activity change, negative = inhibition, hits mostly inhibitors; PGK/GAPDH coupled, Kinase-Glo luminescence, 60 min; Phosphoglycerate kinase, glycosomal (Trypanosoma brucei brucei), P07378; actives 0.043% (n = 380,000); AID 602233, 2012; note: % is set by controls: 0 for no effect and ±100 for the full control effect; nearly all actives have a fitted effect of over 60% in size
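Luminescent ATP detection (Kinase-Glo Plus) follows a 60-minute room-temperature incubation, with wells lacking PGK as controls. Buffer: 100 mM TEA (pH 7.6), 5 mM MgCl2, 0.01% Tween-20. Coupling enzyme GAPDH (100 nM final) supplies unstable 1,3-BPG in-well.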
VDR confirm: qHTS for Inhibitors of the vitamin D receptor (VDR): Hit Validation in Primary Screen; AID 602199, 2012; shares compounds with VDR inh; Potency, µM, usual class: inhibitors; VDR-coactivator inhibition assay, qHTS confirmation; actives 89% (n = 840)
VDR FP: qHTS for Inhibitors of the vitamin D receptor (VDR): Hit Validation using a Fluorescein Assay; VDR-coactivator binding, fluorescein fluorescence polarization; actives 48% (n = 840); shares compounds with VDR inh; Potency, µM (highest dose often 57.1 µM), inactives show top-dose activity change, negative = inhibition, usual class: inhibitors; AID 602200, 2012
VDR bla reporter: qHTS for Inhibitors of the vitamin D receptor (VDR): Hit Validation using a Beta-Lactamase Assay. shares compounds with VDR inh. VDR beta-lactamase reporter cells, FRET ratio; cells co-treated with VDR agonist LG190178. Potency, µM (highest dose often 46.1 µM), for the others: at the top dose activity change, negative = inhibition, usual class: inhibitors. actives 23% (n = 840). AID 602202, 2012; note: % is set by controls: 0 for no effect and ±100 for the full control effect
VDR cytotox: qHTS for Inhibitors of the vitamin D receptor (VDR): Hit Validation using a Cytotoxicity Assay. shares compounds with VDR inh. Potency, µM (doses to about 48.3 µM), inactives show top-dose activity change, negative = cytotoxicity, hits mostly cytotoxic. actives 18% (n = 840). cytotoxicity counter-screen, cell viability, qHTS;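 note: plate controls were DMSO for no effect and high-concentration cycloheximide for full effect; nearly all actives have a fitted effect of over 75% in size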
* hit, by the source's call; i = inactive; ? = inconclusive; / = not tested or not shown. A selection: hits, their analogues and other compounds. The true share with any hit is near 1.1%. Unless noted, calls come from the whole dose curve; as a rule, active = well fitted curve in the direction sought with a large enough effect; inconclusive = small, poorly fitted or top-dose-only effect, or another doubt; inactive = no such curve, though single readings can be large; an effect the other way counts as inactive or inconclusive. Potency is the fitted concentration of half-maximal effect.

SMILES | Tb PFK inh | VDR inh | GLS inh | Pin1 inh | Tb PGK inh | VDR confirm | VDR FP | VDR bla reporter | VDR cytotox
COc1cccc(NC(=O)CCC(=O)N2Cc3ccccc3Oc3ncccc32)c1 | / | 20% | -17% | 9% | i | / | / | / | /
COc1ccc(NC(=O)CCS(=O)(=O)c2nc(-c3cccs3)cc(C(F)(F)F)n2)cc1OC | / | 45µM* | 3% | 12% | -10% | ? | 25µM* | 4% | 9%
COc1cc(C(Nc2ccccn2)c2ccc3ccc(C)nc3c2O)cc(OC)c1O (stereo unspecified) | ? | 18µM* | 15% | ? | -4% | 7.5* | 5µM* | ? | ?
CC(C)CN1C(=O)/C(=C(/C#N)C(=O)NC2CCCCC2)c2ccccc21 | 4% | ? | 14% | -6% | -6% | 2.8* | 2.8µM* | 6% | -3%
N#CC1=C(N)C(C#N)(C#N)C(c2cccnc2)C2CN(C(=O)OCc3ccccc3)CC=C12 (stereo unspecified) | -2% | 20µM* | -7% | ? | 15% | 12* | ? | 6% | -8%
Cc1cccc(NC(=O)CN2C(=O)C3(SCC(=O)N3c3ccccc3)c3ccccc32)c1 (stereo unspecified) | / | 8% | -10% | 2% | -2% | / | / | / | /
COc1ccccc1NC(=O)C1=C(C)Nc2ncnn2C1c1cccn1C (stereo unspecified) | / | -1% | 24% | -1% | -8% | / | / | / | /
O=C(O)c1ccccc1NS(=O)(=O)c1ccc(NN=Cc2ccccc2F)c([N+](=O)[O-])c1 | -2% | ? | 12% | / | ? | / | / | / | /
O=C(NCC(O)c1nc2ccccc2[nH]1)c1cc([N+](=O)[O-])ccc1F (stereo unspecified) | / | / | 6% | / | / | / | / | / | /
Cc1ccc(-c2nc(CS(=O)CC(=O)NCCc3ccc(Cl)cc3)c(C)o2)cc1 (stereo unspecified) | / | -11% | -1% | 17% | i | / | / | / | /
Cc1nc(SCC(=O)Nc2ccccc2F)[nH]c(=O)c1Cc1ccccc1 | / | 11% | 8% | ? | / | / | / | / | /
Cc1oc2c(cc(NS(=O)(=O)c3ccc(F)cc3)c3ccccc32)c1C(=O)OCc1ccccc1 | / | -2% | 1% | 2% | i | / | / | / | /
Oc1c(C(c2ccccc2)N2CCOCC2)ccc2ccccc12 (stereo unspecified) | / | 20µM* | ? | 1% | -3% | 4.7* | 3.2µM* | 3% | ?
COc1cccc(C(C[N+](=O)[O-])c2c(C)[nH]n(-c3ccccc3)c2=O)c1 (stereo unspecified) | 29% | ? | ? | ? | -9% | / | / | / | /
COc1cc2cccc(OC)c(=O)c2c(O)c1OC | 9% | -15% | 4% | -1% | i | / | / | / | /
CCOC(=O)/C(=C/c1ccc(OC(=O)c2ccncc2)cc1)C(C)=O | -1% | ? | 0% | 0% | -6% | / | / | / | /
COc1ccc(/C=C2\C(=O)ON=C2c2ccccc2)cc1OC | -2% | 35µM* | 19% | 3% | -8% | 19* | ? | -15% | -2%
CCc1ccc(-n2nc3cc(C)c(N)cc3n2)cc1 | 3% | ? | 4% | 2% | 6% | 7.1* | 13µM* | 1% | 4%
CCc1oc2ccccc2c1C(=O)CCN1CCCCC1 | -5% | ? | 10% | 4% | -4% | 7.1* | 4µM* | -11% | 2%
C=CCN1C(=O)/C(=N/n2cnnc2)c2ccccc21 | 0% | 40µM* | -8% | -8% | -2% | 17* | ? | 23% | -26%
C#CCOc1c(Cl)cc(/C=C2/C(=O)ON=C2C)cc1OCC | 1% | ? | -2% | 1% | -1% | 7.9* | 7.9µM* | -4% | 10%
COCCNC(=O)Cn1cc(/C=C(\C#N)C(=O)NC2CCCC2)c2ccccc21 | 2% | 1% | -10% | 5% | i | / | / | / | /
COC(=O)c1cc(=O)n(Cc2ccco2)c(=Nc2ccc(F)c(Cl)c2)s1 | -2% | ? | -1% | 8% | -6% | 14* | 13µM* | ? | 3%
Cc1cc(Cl)ccc1N=c1ssnc1Cl | ? | ? | 39% | -6% | 6% | / | / | / | /
CCOC(=O)COc1ccccc1/C=C\[N+](=O)[O-] | ? | 11µM* | 12% | 3% | -4% | 3.4* | ? | 4.6µM* | 8.2µM*
SMILES | Tb PFK inh | VDR inh | GLS inh | Pin1 inh | Tb PGK inh | VDR confirm | VDR FP | VDR bla reporter | VDR cytotox
COC(=O)[C@H](C)NC(=O)c1cc2c(cn1)[nH]c1ccccc12 | -25% | 22µM* | ? | 3% | i | 3.4* | ? | 17% | -11%
CCOc1ccccc1NC(=O)c1cn(C2CCCC2)c(=O)c2c1c1ccccc1n2C | / | 9% | -10% | -2% | -10% | / | / | / | /
COc1c(O)cc2c(c1O)[C@@H]1O[C@H](CO)[C@@H](O)[C@H](O)[C@H]1OC2=O | -5% | -13% | 7% | -4% | 8% | / | / | / | /
CNc1ccc(Br)cc(C(=O)/C=C/c2ccc(Cl)cc2Cl)c1=O | 0% | ? | -8% | ? | -7% | 3.5* | ? | ? | 10%
NS(=O)(=O)c1ccc(NC2=CC(=O)C(=O)c3ccccc32)cc1 | 1% | ? | -6% | -14% | -1% | 14* | 7.9µM* | ? | ?
COc1cccc(Cn2ncc3c4sc(B(O)O)cc4n(C)c3c2=O)c1 | -19% | / | / | / | / | / | / | / | /
COc1ccc(/C=C2\C(=O)N(c3c(Cl)cc(Cl)cc3Cl)N=C2NC(=O)c2cccc([N+](=O)[O-])c2)cc1 | 4% | ? | 4% | / | -8% | 2.8* | 1.3µM* | ? | -14%
COc1ccc(C(=O)N/N=C/C(C)c2ccccc2)cc1OC (stereo unspecified) | -2% | 5% | 0% | -2% | 0% | / | / | / | /
Cc1ccccc1NS(=O)(=O)c1ccc(F)cc1 | 2% | -3% | -6% | 6% | -1% | / | / | / | /

Bioassay records: PubChem, National Center for Advancing Translational Sciences (NCATS)
